# Results filed as inconclusive are left out. A call without a number means that no potency is given here. Active and inactive are the calls of the source. Calls follow the shape of the dose curve; as a rule, active = well fitted cell-killing curve with a large enough effect; inconclusive = small, poorly fitted or top-dose-only effect; inactive = no such curve, though single readings can be large or run the other way.
# Assay: qHTS of pediatric cancer cell lines to identify multiple opportunities for drug repurposing: Primary screen for Rh30 cells (AID 1347107); also: nearly all actives have a fitted effect of over 75% in size
# Settings: Rh30 rhabdomyosarcoma viability, CellTiter-Glo luminescence, 48 h; series mostly up to 46 µM
# Procedure, shortened: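 Cells (500-1,000/well) rested 5 h, then received compounds for 48 h; metabolically active cells were measured by CellTiter-Glo luminescence. Final concentrations spanned up to 46 µM (MIPE, 11-point) or 0.59 nM-46 µM (NPC, 8-point) in primary screens, 11-point in follow-ups.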
# Potency is read from the fitted curve at half-maximal effect.
SMILES,Potency,"activity change, negative = cytotoxic"
NC(=O)c1ccccc1O,inactive,–
Cc1ncc(CO)c(C=O)c1O,inactive,–
O=C1c2cccc3c2[C@H](CCC3)CN1[C@@H]1CN2CCC1CC2,inactive,–
COc1cc([C@H]2Oc3cc([C@H]4Oc5cc(O)cc(O)c5C(=O)[C@@H]4O)ccc3O[C@@H]2CO)ccc1O,inactive,–
O=C(CCN1CCN2CCCC2C1)N1c2ccccc2Sc2ccc(Cl)cc21 (stereo not drawn),inactive,–
NCc1ccccc1Sc1ccccc1CO,inactive,–
FC1(F)C(F)(F)C(F)(F)C2(F)C(F)(F)C(F)(F)C(F)(F)C(F)(F)C2(F)C1(F)F (stereo not drawn),inactive,–
O=S(c1cc(Cl)cc(Cl)c1O)c1cc(Cl)cc(Cl)c1O,inactive,–
NC(N)=NN=C(/C=C/c1ccc([N+](=O)[O-])o1)/C=C/c1ccc([N+](=O)[O-])o1,3.35 µM (active),–
CCCCCCCCOc1ccc(C(=O)c2ccccc2)c(O)c1,inactive,–
CN(Cc1ccc(C(C)(C)C)cc1)Cc1cccc2ccccc12,inactive,–
COc1cc(N)c(Cl)cc1C(=O)NC1CCN(Cc2ccccc2)CC1,inactive,–
CCN[C@@H]1C[C@H](N)[C@@H](OC2OC(CN)=CCC2N)[C@H](O)[C@H]1O[C@H]1OC[C@](C)(O)[C@H](NC)[C@H]1O (stereo partly drawn),–,14.5% [at 0.597 µM] (inactive)
Cc1cn([C@H]2C[C@H](F)[C@@H](CO)O2)c(=O)[nH]c1=O,inactive,–
Cc1c[nH]c2ccccc12,inactive,–
CCCN(CCC)S(=O)(=O)c1ccc(C(=O)O)cc1,inactive,–
O=C1OC2(c3ccccc31)c1cc(Br)c(O)c(Br)c1Oc1c2cc(Br)c(O)c1Br,inactive,–

# Assay: qHTS of pediatric cancer cell lines to identify multiple opportunities for drug repurposing: Primary screen for Rh41 cells (AID 1347108); also: nearly all actives have a fitted effect of over 70% in size;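 as to activity change, negative = cytotoxic: luminescence drop marks cytotoxic hits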
# Settings: Rh41 rhabdomyosarcoma viability, CellTiter-Glo luminescence, 48 h; series mostly up to 46 µM
# Procedure, shortened: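 Following a 5-hour attachment period, cells at 500-1,000/well received compounds and were cultured for 48 hours. CellTiter-Glo was added and luminescence read to estimate viable, metabolically active cells.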
SMILES,Potency,"activity change, negative = cytotoxic"
Cn1c(=O)c2[nH]c(Br)nc2n(C)c1=O,inactive,–
C=CCN1CCc2nc(N)sc2CC1,inactive,–
Cl/C(=C\n1cncn1)c1ccc(Cl)cc1Cl,inactive,–
Clc1cccc(C(c2ccc3nc[nH]c3c2)n2ccnc2)c1 (stereo not drawn),inactive,–
Cc1nc(-c2ccc(Cl)cc2)oc1COC(C)(C)C(=O)O,inactive,–
CCC(C(=O)OCCOCCN(CC)CC)c1ccccc1 (stereo not drawn),inactive,–
OC[C@H]1O[C@@H]2O[C@H]3[C@H](O)[C@@H](O)[C@@H](O[C@H]4[C@H](O)[C@@H](O)[C@@H](O[C@H]5[C@H](O)[C@@H](O)[C@@H](O[C@H]6[C@H](O)[C@@H](O)[C@@H](O[C@H]7[C@H](O)[C@@H](O)[C@@H](O[C@H]8[C@H](O)[C@@H](O)[C@@H](O[C@H]1[C@H](O)[C@H]2O)O[C@@H]8CO)O[C@@H]7CO)O[C@@H]6CO)O[C@@H]5CO)O[C@@H]4CO)O[C@@H]3CO,inactive,–
OC1C(O)C(O)C(O)C(O)C1O (stereo not drawn),inactive,–
CCOC(=O)[C@H](CCc1ccccc1)N[C@@H](C)C(=O)N1[C@H](C(=O)O)C[C@@H]2CCC[C@@H]21,inactive,–
CC(=O)NO,inactive,–
CCCCCCCCCCCCCCCCO,inactive,–
CC[N+](C)(CC)CCOC(=O)C(O)(c1ccccc1)C1CCCCC1 (stereo not drawn),inactive,–
COc1ccc(-c2cc(C(F)F)nn2-c2ccc(S(N)(=O)=O)cc2)cc1F,inactive,–
Cc1cccc(C)c1NC(=O)c1ccccc1C(=O)O,inactive,–
Cc1c(-c2ccccc2)oc2c(C(=O)OCCN3CCCCC3)cccc2c1=O,inactive,–
CC(=O)Nc1ccc(S(=O)(=O)Nc2ccc([N+](=O)[O-])cc2)cc1,inactive,–
NC(=O)c1ccccc1O,inactive,–
CO[C@]12C[C@@H](COC(=O)c3cncc(Br)c3)CN(C)[C@@H]1Cc1cn(C)c3cccc2c13,inactive,–

SMILES,Potency,"activity change, negative = cytotoxic"
Cc1ncc(CO)c(C=O)c1O,inactive,–
O=C1c2cccc3c2[C@H](CCC3)CN1[C@@H]1CN2CCC1CC2,inactive,–
COc1cc([C@H]2Oc3cc([C@H]4Oc5cc(O)cc(O)c5C(=O)[C@@H]4O)ccc3O[C@@H]2CO)ccc1O,inactive,–
O=C(CCN1CCN2CCCC2C1)N1c2ccccc2Sc2ccc(Cl)cc21 (stereo not drawn),inactive,–
NCc1ccccc1Sc1ccccc1CO,inactive,–
FC1(F)C(F)(F)C(F)(F)C2(F)C(F)(F)C(F)(F)C(F)(F)C(F)(F)C2(F)C1(F)F (stereo not drawn),inactive,–
O=S(c1cc(Cl)cc(Cl)c1O)c1cc(Cl)cc(Cl)c1O,inactive,–
NC(N)=NN=C(/C=C/c1ccc([N+](=O)[O-])o1)/C=C/c1ccc([N+](=O)[O-])o1,1.19 µM (active),–
CCCCCCCCOc1ccc(C(=O)c2ccccc2)c(O)c1,inactive,–
CN(Cc1ccc(C(C)(C)C)cc1)Cc1cccc2ccccc12,inactive,–
COc1cc(N)c(Cl)cc1C(=O)NC1CCN(Cc2ccccc2)CC1,inactive,–
CCN[C@@H]1C[C@H](N)[C@@H](OC2OC(CN)=CCC2N)[C@H](O)[C@H]1O[C@H]1OC[C@](C)(O)[C@H](NC)[C@H]1O (stereo partly drawn),–,8.19% [at 0.597 µM] (inactive)
Cc1cn([C@H]2C[C@H](F)[C@@H](CO)O2)c(=O)[nH]c1=O,inactive,–
Cc1c[nH]c2ccccc12,inactive,–
CCCN(CCC)S(=O)(=O)c1ccc(C(=O)O)cc1,inactive,–
COP(=O)(OC)OC(c1ccc(Cl)cc1)P(=O)(OC)OC (stereo not drawn),inactive,–
O=C1OC2(c3ccccc31)c1cc(Br)c(O)c(Br)c1Oc1c2cc(Br)c(O)c1Br,inactive,–
CC(C)Cn1cnc2c1c(=O)n(C)c(=O)n2C,inactive,–

# From PubChem BioAssay (NCATS)
